The experiment is described as follows: qHTS drug screen for cell cycle checkpoint inhibitors in PARPi-resistant BRCA-mutant ovarian cancer cell lines. (AID 1963452). The following applies: PEO1/OlaR viability, CellTiter-Glo luminescence, 96 h; for Z-AUC: stronger effect = lower value. From the text: Women's Malignancies Branch, Center for Cancer Research (CCR),
National Cancer Institute (NCI), National Institutes of Health (NIH), Bethesda, MD
Poly (ADP-ribose) polymerase inhibitors (PARPis) have changed the treatment paradigm in breast cancer gene (BRCA) - mutant high-grade serous ovarian carcinoma (HGSC). However, most patients eventually develop resistance to PARPis, highlighting an unmet need for improved therapeutic strategies. Using high-throughput drug screens, we identified ataxia telangiectasia and rad3-related protein/checkpoint kinase 1 (CHK1) pathway inhibitors as cytotoxic and further validated the activity of the CHK1 inhibitor (CHK1i) prexasertib in PARPi-sensitive and -resistant BRCA-mutant HGSC cells and xenograft mouse models. CHK1i monotherapy induced DNA damage, apoptosis, and tumor size reduction. We then conducted a phase 2 study (NCT02203513) of prexasertib in patients with BRCA-mutant HGSC. The treatment was well tolerated but yielded an objective response rate of 6% (1 of 17; one partial response) in patients with previous PARPi treatment. […] BRCA reversion mutation in previously PARPi-treated BRCA-mutant patients was not associated with resistance to CHK1i.
Among others, 1082 oncology drugs, both approved and investigational, were prioritized based on their status in clinical trial development. […] Drugs with average Z-AUC values less than -1.0 in all three cell lines were classified as "hits" resulting in 151 oncology drug hits. The screen also confirmed cross-resistance between olaparib and other PARPis (rucaparib, niraparib, and talazoparib) in PARPi-resistant PEO1/OlaR and PEO4.
[1] G. L. Lin, K. M. Wilson, M. Ceribelli, B. Z. Stanton, P. J. Woo, S. Kreimer, E. Y. Qin, X. Zhang, J. Lennon, S. Nagaraja, P. J. Morris, M. Quezada, S. M. Gillespie, D. Y. Duveau, A. M. Michalowski, P. Shinn, R. Guha, M. Ferrer, C. Klumpp-Thomas, S. Michael, C. McKnight, P. Minhas, Z. Itkin, E. H. Raabe, L. Chen, R. Ghanem, A. C. Geraghty, L. Ni, K. I. Andreasson, N. A. Vitanza, K. E.Warren, C. J. Thomas, M. Monje, Therapeutic strategies for diffuse midline glioma from high-throughput combination drug screening. Sci. Transl. Med. 11, (2019).
[2] T. M. Yamamoto, A. McMellen, Z. L. Watson, J. Aguilera, R. Ferguson, E. Nurmemmedov, T. Thakar, G. L. Moldovan, H. Kim, D. M. Cittelly, A. M. Joglar, E. P. Brennecke, H. Wilson, K. Behbakht, M. J. Sikora, B. G. Bitler, Activation of Wnt signaling promotes olaparib resistant ovarian cancer. Mol. Carcinog. 58, 1770 - 1782 (2019).
PROTOCOL TABLE (as described by Inglese J, Shamu CE and Guy RK. 2007)
SEQUENCE No. (e.g., 1, 2, 3, etc.); […] (e.g., Cells, Incubation, Reagent, etc.); VALUE; DESCRIPTION.
1; Compounds; 20nL; 1536-well white tissue culture-treated plates.
2; Cells; 5 uL; PEO1, PEO4, and PEO1/OlaR cells at 600 cells per well.
3; Incubation; 96 hr; 37C, 95% humidity, 5% CO2.
4; Reagent; 3 uL; CellTiter-Glo (Promega).
5; Incubation; 15 min; room temperature.
6; Detection; Luminescence, PHERAstar (BMG Labtech) plate reader.
NOTES (numbers refer to Sequence numbers above)
1. MIPE 5.0 compounds were acoustically dispensed by Echo Acoustic Liquid Handler (Beckman Coulter Life Sciences). Each compound was plated at an 11-point concentration range with 1:3 dilution. Bortezomib, a proteasome inhibitor (final concentration, 20 uM), was used as a positive.
2. PEO1, PEO4, and PEO1/OlaR were trypsinized and dispensed in 5 uLof growth medium using a Multidrop Combi dispenser at a density of 600 cells per well to allow compounds to be present during the exponential growth phase.
3. Plates were incubated for 96 hours at standard incubator conditions and covered by a stainless steel gasketed lid to prevent evaporation.
4. Three microliters of CellTiter-Glo (Promega) were added to each well.
5. Plates were incubated at room temperature for 15 min with a stainless-steel lid in place.
6. Luminescence readings were taken using PHERAstar (BMG Labtech). […]
For orientation: qHTS replaces the single test concentration by a dilution series.

[1] abbreviates: measured here: PEO1 parental Z-AUC.

The source made the active and inactive calls. Calls come from the whole dose curve.
Potency is the fitted concentration of half-maximal effect.

Take `CS[C@H]1SC[C@@H]2C(=O)N(C)[C@H](C(C)C)C(=O)OC[C@H](NC(=O)c3cnc4ccccc4n3)C(=O)N[C@H](C)C(=O)N(C)[C@H]1C(=O)N(C)[C@H](C(C)C)C(=O)OC[C@H](NC(=O)c1cnc3ccccc3n1)C(=O)N[C@H](C)C(=O)N2C`: the Potency is 8.7 nM (active). Also, under setting [1], the Z-AUC was -3.58. The Z-AUC (measured here: PEO4 Z-AUC) was -3.11.

With `Cc1c(-c2ccc(-c3ccccc3F)cc2)nc2ccc(F)cc2c1C(=O)O`, the Potency was 2750 nM (active). The Z-AUC under setting [1] is -1.54. Besides, where the note is “measured here: PEO4 Z-AUC”, the Z-AUC was -1.34.

With `C=CC(=O)N1CCC(CNc2ncnc(N)c2-c2ccc(Oc3ccccc3)cc2)CC1`, the Z-AUC is 1.54 (inactive). The Z-AUC under setting [1] is 1.18. For the same molecule, the Z-AUC (measured here: PEO4 Z-AUC) stood at 1.23.

With `CC(=O)O/N=C1\C(=O)N(Cc2cc(Cl)ccc2Cl)c2ccc(Cl)cc21`, the Z-AUC was 1.65 (inactive). Also, under setting [1], the Z-AUC is 1.54. Further, the Z-AUC (measured here: PEO4 Z-AUC) stood at 1.73.

Take `O=C([O-])C[O-].[Pt+2]`: the Z-AUC was 1.62 (inactive). Further, the Z-AUC under setting [1] was found to be 1.67. For the same molecule, the Z-AUC (measured here: PEO4 Z-AUC) was determined as 1.5.

As for `O=C(NCc1ccccc1)[C@H](Cc1ccccc1)NC(=O)[C@H]1O[C@@H]1C(=O)NCCc1ccc(O)cc1`, the Z-AUC is 1.49 (inactive). Further, under setting [1], the Z-AUC was 0.636. The Z-AUC (measured here: PEO4 Z-AUC) was determined as 0.423.

On to `CC[C@H]1OC(=O)[C@H](C)C(=O)[C@H](C)[C@@H](O[C@H]2O[C@H](C)C[C@H](N(C)C)[C@H]2O)[C@](C)(OC)C[C@@H](C)C(=O)[C@H](C)[C@H]2N(CCCCn3cnc(-c4cccnc4)c3)C(=O)O[C@]12C`, for which the Z-AUC is 0.729 (inactive). The Z-AUC under setting [1] is 0.267. Also, where the note is “measured here: PEO4 Z-AUC”, the Z-AUC is -0.0116.

Take `CC/C(=C(/c1ccc(O)cc1)c1ccc(OCCNC)cc1)c1ccccc1`: the Z-AUC is 0.452 (inactive). Besides, the Z-AUC under setting [1] amounted to 0.257. Moreover, the Z-AUC (measured here: PEO4 Z-AUC) was -0.283.

As to `[2H]c1nc(C)nc([2H])c1-c1cc(NC[C@@H](C)c2cccc3c(C(=O)NC)ccnc23)ncn1`, the Z-AUC is 1.38 (inactive). The Z-AUC under setting [1] came out at 1.26. Further, the Z-AUC (measured here: PEO4 Z-AUC) was found to be 1.18.

Consider `COc1ccc2c(c1)C(c1ccc(F)cc1)=C(CN1CCCC1)CO2`, for which the Z-AUC was -0.385 (inactive). Further, the Z-AUC under setting [1] was found to be 0.0924. Besides, the Z-AUC (measured here: PEO4 Z-AUC) amounted to 0.0293.

Turning to `O=S(=O)(Nc1ccc(-c2cccnc2)c2cccnc12)c1cccc(C(F)(F)F)c1`, the Z-AUC was 0.456 (inactive). The Z-AUC under setting [1] is 0.0874. Also, for the setting “measured here: PEO4 Z-AUC”, the Z-AUC is 0.396.

`C[C@@H]1CC(=O)Nc2cccc(-c3cnn(C(C)(C)C)c3)c2N1`: the Z-AUC is -0.505 (inactive). In addition, the Z-AUC under setting [1] was -0.577. The Z-AUC (measured here: PEO4 Z-AUC) was -0.924.

For `CN(C)CCOc1ccc(-c2nc(-c3ccc4c(c3)CC/C4=N\O)c(-c3ccncc3)[nH]2)cc1`, the Z-AUC was -0.892 (inactive). Moreover, the Z-AUC under setting [1] was -1.12. In addition, the Z-AUC (measured here: PEO4 Z-AUC) was -1.55.

For the molecule `CC1=C2[N-][C@H]([C@H](CC(N)=O)[C@@]2(C)CCC(=O)NC[C@@H](C)OP(=O)([O-])O[C@H]2[C@@H](O)[C@@H](n3cnc4cc(C)c(C)cc43)O[C@@H]2CO)[C@]2(C)N=C(C(C)=C3N=C(C=C4N=C1[C@@H](CCC(N)=O)C4(C)C)[C@@H](CCC(N)=O)[C@]3(C)CC(N)=O)[C@@H](CCC(N)=O)[C@]2(C)CC(N)=O.O.[Co+2]`, the Z-AUC is -0.864 (inactive). In addition, the Z-AUC under setting [1] amounted to 0.932. Further, under “measured here: PEO4 Z-AUC”, the Z-AUC came to 0.294.

The values are drawn from PubChem BioAssay (NCATS).
